Assay outcomes as filed in PubChem.
Most compounds without a hit are left out; they make up all but 0.78% or so of the library.
Yeast superoxide: lowers age-related superoxide in aged yeast cells; AID 2690; superoxide response (% of plate mean), % at 10 µM; hit rate 0.18% among 330,000; S. cerevisiae aged cells, superoxide DHE fluorescence; hits give low values;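 active = superoxide response under a set limit, about three screen SD below normal, cut at about 65% in these data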;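 also: yeast aged for seven days with compound at 30 °C before DHE staining; 100% = average MFI of all compound-treated wells on the plate with controls excluded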
V-ATPase pHluor: alters yeast V-ATPase proton transport. S. cerevisiae, pHLuorin cytosolic pH fluorescence. response, % at 10 µM. hit rate 0.37% among 350,000. AID 504577; in the data active = response mostly above about 7.3%, no sharp cut-off; inactive = mostly below about 5.4%; also: actives read high
PKA-R1A activ: activators of PKA-R1A complex; PKA-R1A dissociation, Cy5-IP20 fluorescence polarization; scaled: DMSO 0%, 113 µM cGMP 100%; activation, % at 11.4 µM; hit rate 0.083% among 340,000; AID 504707;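 active = percent activation above the mean of all tested compounds plus 3 SD, cut at about 19% in these data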;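 also: higher means more PKAc released from R1A so a rise in polarization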
PolyA inh: inhibitors of polyadenylation in S. cerevisiae. S. cerevisiae SKY197-pL101 polyadenylation reporter, beta-gal luminescence; efflux-impaired pdr1/pdr3 knockout yeast; score 100 = 6 SD above DMSO. activity score, % at 12 µM. hit rate 0.02% among 300,000. AID 1875;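 active = lowest replicate activity score at least 50, where 100 means six control SD above control mean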;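 also: yeast exposed to compound for 9 h at 30 °C; higher score means more reporter readthrough which indicates perturbed polyadenylation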
PKA-R2B activ: activators of human PKA-R2B complex; P22694+P31323; PKA-R2B holoenzyme dissociation, Cy5-IP20 fluorescence polarization; R2B truncated from residue 108, S112A mutant; 0% DMSO only, 100% 113 µM cGMP; activation, % at 11.4 µM; hit rate 0.079% among 340,000; AID 504700;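 active = activation above a cutoff set at the mean over all compounds plus 3 SD, cut at about 18% in these data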;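 also: higher means more holoenzyme dissociation and a rise in polarization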
Target sequence (P31323 whole entry, looked up, other chains not shown, the tested form may be a part): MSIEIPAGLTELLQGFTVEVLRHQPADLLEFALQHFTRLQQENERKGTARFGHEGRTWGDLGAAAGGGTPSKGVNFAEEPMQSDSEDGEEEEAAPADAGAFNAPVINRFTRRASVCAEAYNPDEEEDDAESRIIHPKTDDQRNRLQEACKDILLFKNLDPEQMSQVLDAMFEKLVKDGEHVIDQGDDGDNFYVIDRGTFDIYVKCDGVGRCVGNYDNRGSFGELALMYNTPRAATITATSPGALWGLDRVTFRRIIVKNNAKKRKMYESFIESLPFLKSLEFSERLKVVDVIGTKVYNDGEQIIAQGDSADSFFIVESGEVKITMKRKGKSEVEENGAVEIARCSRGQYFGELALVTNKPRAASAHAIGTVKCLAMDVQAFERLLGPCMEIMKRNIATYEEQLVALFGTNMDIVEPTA
GASC-1 inh: blocks human GASC-1 demethylase activity | Q9H3R0 | GST-JMJD2C(1-420) H3K9me3 demethylation, DELFIA europium | inhibition, % at 2.35 µM | hit rate 0.069% among 330,000;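 active = more than half of a compound's replicate wells show inhibition beyond 50%, single wells judged on their own value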;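 also: signal counts dimethyl H3K9 product captured on neutravidin plate; 0% = median of DMSO wells and 100% = 0.3 times that DMSO median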
CR mimetic CP: confirmation of caloric restriction mimetics inhibiting yeast age-related superoxide. S. cerevisiae aging, superoxide DHE fluorescence; hits give low values. superoxide response (% of plate), % at 10 µM. hit rate 1% among 850. shares compounds with Yeast superoxide;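 active = superoxide signal below 65% of the plate average of sample wells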;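 also: cells aged with compound for 7 days at 30 degrees C before staining; 100% equals mean DHE fluorescence of all compound wells on the plate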
DHE fluor count: compound alters DHE oxidation or fluorescence in yeast. shares compounds with Yeast superoxide. S. cerevisiae BY4741, flow cytometry; hits give low values. fluorescence response, % at 10 µM. 850 tested, under 10 active. AID 435000;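 active = fluorescence response below 15%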;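 also: percent of the mean fluorescence averaged over all compound wells on the plate; lower means stronger quenching of DHE signal or ROS scavenging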
* = called active by the depositor; nt = no result shown.

SMILES | Yeast superoxide | V-ATPase pHluor | PKA-R1A activ | PolyA inh | PKA-R2B activ | GASC-1 inh | others
CC(C)n1c(O)c(C2c3cc(Cl)ccc3Oc3[nH]c(=O)n(C(C)C)c(=O)c32)c(=O)[nH]c1=O (configuration not stated) | nt | 18* | -1 | -9 | 0 | -4
Nc1c2c(nc3ccccc13)CCN(Cc1ccccc1)C2 | 94 | -3 | 4 | -15 | 4 | 0
O=C1NC(=S)N(c2ccccc2)C(=O)/C1=C/c1ccco1 | 107 | 7.6* | -15 | -8 | 12 | 11
Cc1nn(Cc2ccc(Cl)cc2Cl)c(Cl)c1C(=O)O | 121 | -2 | -11 | -19 | -15 | -5
COc1ccc(N2C(=O)NC(=O)/C(=C\c3ccc([N+](=O)[O-])s3)C2=O)cc1 | 94 | 102* | 4 | -5 | 4 | 9
COc1cccc(N2C(=O)NC(=O)/C(=C/c3ccc4c(c3)Cc3ccccc3-4)C2=O)c1 | 90 | -2 | -10 | -8 | 1 | 46
CN(C)CC#CCn1c2ccccc2c2ccccc21 | 115 | 1 | nt | -16 | nt | 128 | CR mimetic CP=103;DHE fluor count=90
COC(=O)C1=C(c2ccc(OC(F)(F)F)cc2)C[C@@H]2CC[C@H]1N2C(=O)NCc1cc(C)oc1C(F)(F)F | 103 | 4 | 0 | nt | 7 | 1
S=C1CN=C(c2ccccc2)c2cc(Cl)ccc2N1 | 93 | 25* | 18 | -28 | 2 | -10
COc1ccccc1N1C(=O)NC(=O)/C(=C/c2ccc([N+](=O)[O-])s2)C1=O | 98 | 125* | nt | -5 | nt | 17
Cc1cc(O)c2c(c1)C(=O)C13C(=C2O)C(=O)[C@H]2[C@@H](O)[C@@H]1[C@H]1[C@H](O)[C@@H]3C(=O)C3=C(O)c4c(O)cc(C)cc4C(=O)C312 (some centres not stated) | 133 | -3 | 17 | nt | 37* | -4
N=c1c2c(n(Cc3ccc(Cl)cc3Cl)c3c1CCC3)CCCC2 | 80 | 13* | 1 | -9 | -2 | 6
COc1cc(C=NNC(=S)Nc2ccc(S(=O)(=O)N3CCCCC3)cc2)cc(OC)c1OC | nt | 3 | -6 | nt | 3 | nt
CCOc1ccc(N2C(=O)NC(=O)/C(=C\c3cc(OC)c(OC)cc3[N+](=O)[O-])C2=O)cc1 | 87 | 0 | 16 | -17 | 4 | 0
COc1ccc(CN2C(=O)NC(=O)/C(=C\c3ccco3)C2=O)cc1 | 99 | 4 | 10 | -15 | -5 | 11
CC(=O)C1C(N2CC2)CC2C3CC=C4CC(O)CCC4(C)C3CCC21C (configuration not stated) | nt | 1 | 2 | nt | -5 | nt
C[C@@H]1CN([C@@H](C)CO)C(=O)CCCn2nncc2CO[C@H]1CN(C)C(=O)Oc1ccc2ccccc2c1 | nt | -1 | -1 | nt | 1 | nt
COc1ccc(CN2C(=O)C(CC(=O)NCc3ccco3)CC(C(=O)N(C)C)=C2C)cc1 (configuration not stated) | nt | 0 | -3 | nt | 12 | nt
COc1ccc(CN2C(=O)NC(=O)/C(=C/c3ccc([N+](=O)[O-])s3)C2=O)cc1 | 130 | 133* | -6 | -10 | -2 | -32
C[C@]12CCC3C(CC[C@H]4C[C@H](O)CC[C@]34C)C1[C@@H](O)[C@@H](O)[C@@H]2O (some centres not stated) | 97 | 6 | -3 | nt | -4 | nt
COc1ccc(C2=NCC(=S)Nc3ccc(Cl)cc32)cc1OC | 104 | -2 | 1 | -5 | -4 | -7
O=C1NC(=O)N(Cc2ccccc2)C(=O)/C1=C/C=C/c1ccco1 | 100 | 12 | 10 | 8 | 11 | 58*
COc1cccc(N2C(=O)NC(=O)/C(=C/c3ccc([N+](=O)[O-])s3)C2=O)c1 | 111 | 111* | 6 | -12 | 0 | 4
COC(=O)C1=C(c2ccc(Cl)c(C(F)(F)F)c2)C[C@@H]2CC[C@H]1N2C(=O)N1CCC(C)CC1 | 85 | -4 | -10 | nt | -6 | 4
Cn1c(=O)[nH]c2nncnc2c1=O | 60* | -2 | -6 | 4 | -1 | 3
SMILES | Yeast superoxide | V-ATPase pHluor | PKA-R1A activ | PolyA inh | PKA-R2B activ | GASC-1 inh | others
N#CC1=C(N)Oc2c(c(=O)oc3ccccc23)C1c1ccncc1 (configuration not stated) | 108 | -4 | -16 | nt | -8 | nt
CS(=O)(=O)c1ccc(C2=C(CNC(=O)c3nccs3)[C@H]3CC[C@@H](C2)N3CCOc2ccccc2)cc1 | nt | 0 | -13 | nt | -6 | nt
c1ccc2c3c(ccc2c1)OCC1CONC31 (configuration not stated) | 84 | nt | nt | 9 | nt | 82*
Cn1c(O)c(C(=Nc2ccc(F)cc2)c2ccccc2Cl)c(=O)n(C)c1=O | 62* | -4 | -2 | -49 | -8 | -3 | CR mimetic CP=75;DHE fluor count=93
O=C1NC(=O)N(Cc2ccc(F)cc2)C(=O)/C1=C\c1ccc(N2CCCC2)cc1 | 85 | -1 | -8 | -2 | -3 | -42
CC(=O)c1c(O)n(-c2cccc(Cl)c2)c(=O)[nH]c1=O (tested in a mixture with another compound) | 113 | 1 | -4 | -1 | 4 | -12
Nc1cc2nc3ccccc3nc2cc1N | 41* | 1 | 4 | 9 | 9 | 8 | CR mimetic CP=68;DHE fluor count=89
COc1ccc(N2C(=O)NC(=O)/C(=C/c3ccc([N+](=O)[O-])s3)C2=O)cc1 | 102 | 101* | nt | 4 | nt | -15
CN(C)CC#CCC(O)(c1ccccc1)C1CCCC1 (configuration not stated) | 94 | 0 | 3 | -6 | -6 | 0
COC(=O)C1=C(c2ccc(F)cc2OCc2ccccc2)C[C@@H]2CC[C@H]1N2C(=O)NCc1cccc(C(F)(F)F)c1 | 92 | 0 | 2 | nt | -3 | -3
COC(=O)C1=C(N)Oc2c(c(=O)oc3ccccc23)C1c1cccnc1 (configuration not stated) | 94 | 27* | -2 | -6 | 3 | -2
CNCC[C@@H](Oc1ccc(C(F)(F)F)cc1)c1ccccc1 | 88 | 0 | -3 | nt | 13 | -13
Cc1cc(C)cc(OCCOc2cccc(C=C3C(=O)NC(=O)NC3=O)c2)c1 | 102 | -3 | 12 | -6 | 3 | 68*
O=C1NC(=O)N(Cc2ccc(F)cc2)C(=O)/C1=C\c1ccc([N+](=O)[O-])s1 | 114 | 101* | -1 | 16 | 6 | -33
